Compounds without any hit were thinned out: in the full panel of roughly 83,000, 20% have a hit.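 Single-concentration screen, 48 h exposure, 96-well plates. Endpoint: percent growth. Below 10 = active.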 Unmarked numbers belong to inactive results. Calls of active or inactive are those of the source.
test system: CCRF-CEM leukemia; assay: NCI-60 one-dose screen, 48 h (100 = growth as untreated, 0 = no growth, -100 = all killed); conditions: 10 µM
Description: Growth inhibition of the CCRF-CEM human tumor cell line is measured as a screen for anti-cancer activity. Cells are grown in 96 well plates and exposed to the test compound for 48 hours. Compounds are tested at a single concentration, which is 10^-5 M for most compounds. The reported endpoint is percent growth (GI% or GIPRCNT), where numbers from 0 - 100% represent growth inhibition, and numbers from -100% - 0 represent cell death. For example, a value of 40 represents 60% growth inhibition. A value of 0 means no net growth occurred over the course of the experiment. A value of -40 indicates 40% of cells at the beginning of the experiment died by the end of the experiment. A value of -100 means all cells are dead at the end of the experiment.
NCI-60 Human Tumor Cell Lines Screen was performed using the standard one-dose NCI protocol, which is described in more detail at https://dtp.cancer.gov/discovery_development/nci-60/default.htm.
Compounds with GIPRCNT values below 10 were considered active. Activity score was based on GIPRCNT using the following formula: […]
Score is 0 for GIPRCNT values of 100 or above, 50 for GIPRCNT values of 0, and 100 for GIPRCNT values of -100.

Row | Compound | growth
1 | Cn1c([N+](=O)[O-])cnc1C=C1C(=O)c2ccccc2C1=O | 18.4%
2 | COc1ccc(-c2nnc(SC/C(=N\O)c3ccccc3)o2)cc1 | 88.9%
3 | O=C(NC1CCCC1)c1ccc(N2CCC(NCc3cccc(C(F)(F)F)c3)CC2)cc1 | 75.7%
4 | COc1cc(-c2cc(-c3ccc(C)cc3)nc3nc(N)[nH]c(=O)c23)ccc1Oc1ccnc2cc(Cl)ccc12 | 40.6%
5 | CCOC(=O)c1ccc(NC(=O)Nc2nncs2)cc1 | 7.54% (active)
6 | COCCOC(=O)NC(=O)Nc1ccc(C(=O)c2ccc(Cl)cc2)cc1 | 18.5%
7 | Cn1c([N+](=O)[O-])cnc1/C=C1\Oc2ccc(Br)cc2C1=O | 5.39% (active)
8 | Cc1ccccc1C1=N[C@@H](Cc2ccccc2)C(=O)c2c(nc3ccccn23)N1 | 105%
9 | OC(CNC1CCCC1)Cn1c2ccccc2c2ccccc21 (stereo not given) | 4.28% (active)
10 | O=C1CC(c2cccc(-c3cccnc3)c2)=Nc2ccc(Br)cc2N1 | 50.8%
11 | Nc1nsc(C(=O)c2ccc(O)cc2)n1 | 89.8%
12 | O=C(O)CNS(=O)(=O)c1ccc(OCCOc2ccc(S(=O)(=O)NCC(=O)O)cc2)cc1 | 112%
13 | Cn1cnc([N+](=O)[O-])c1/C=C1\Oc2ccc(Cl)cc2C1=O | 33.7%
14 | COc1ccc(Nc2ccnc(N3CCN(c4ccnc5cc(Cl)ccc45)CC3)n2)cc1 | 2.09% (active)
15 | O=S(=O)(NC1c2ccccc2Oc2ccccc21)c1cc(Cl)ccc1Cl | 74.8%
16 | O=C1CC[C@@H](C(=O)N[C@H]2CSSC[C@@H](C(=O)NCCc3ccccc3)NC(=O)[C@H](Cc3ccccc3)NC(=O)[C@@H]3CCCN3C(=O)[C@@H]3CCCN3C2=O)N1 | 69.4%
17 | COc1ccc(C2=Cc3ccc(OC(C)=O)cc3OC2)cc1 | 70.8%
18 | COc1cccc(C(=O)NNc2nc(N3CCOCC3)nc(N3CCN(C(c4ccccc4)c4ccccc4)CC3)n2)c1 | 85.1%
19 | O=c1oc2c3ccc4cnccc4c3[nH]c2c2ccccc12 | -1.54% (active)
20 | COc1ccc(-c2nnc(COc3ccc(NC(=O)Nc4ccccc4)cc3F)o2)cc1 | 61.2%

Row | Compound | growth
21 | Cc1ccc2c(c1)-c1cc(C)nn1-c1ccc(C#N)cc1O2 | 46.2%
22 | COc1ccc(C2C=C(c3ccc(Cl)c(Cl)c3)N=C3SC(C)=CN32)cc1 (stereo not given) | 82.8%
23 | c1ccc(CNc2nc(Nc3ccc(-c4nc5ccccc5[nH]4)cc3)c3cn[nH]c3n2)cc1 | 9.8% (active)
24 | COc1cc(NS(C)(=O)=O)ccc1Nc1c2ccc(Cl)cc2nc2c(OC)cccc12 | 2.75% (active)
25 | COc1cc(C(c2c[nH]c3ccccc23)N2CCCC2)ccc1OCc1ccccc1 (stereo not given) | 16.2%
26 | CCN(CC)CCn1c(=N)n(CC(O)c2ccc(Cl)c(Cl)c2)c2ccccc21 (stereo not given) | 78.9%
27 | Fc1ccc(-c2cc(C(Cl)Cl)no2)cc1 | 93.1%
28 | Cc1ccc(C2C=C(c3ccc(Cl)cc3)N=C3SC=CN32)c(Br)c1 (stereo not given) | 55.7%
29 | CC(=O)/C(=C\c1ccc(Cl)cc1)c1ccccc1 | 11.1%
30 | C/C(=N/NC(=O)c1sc(=S)n(C)c1N)c1cc2cc(Cl)ccc2o1 | 81.8%
31 | COc1cccc(-c2nnc(COc3ccc(-c4nc5ccc(C)cc5[nH]4)cc3OC)o2)c1 | 2.49% (active)
32 | O=NN(CCCl)C(=O)NCc1ccc(-c2ccc(CNC(=O)N(CCCl)N=O)cc2)cc1 | 93.3%
33 | COC(=O)c1c(C)nc(Nc2nc3ccccc3s2)nc1-c1ccc(Cl)cc1Cl | 95%
34 | Nc1ccc(C2=CC(c3ccc(Cl)cc3)N3C=CSC3=N2)cc1 (stereo not given) | -22.1% (active)
35 | CCCCc1ccc(NC(=O)N(CCCl)N=O)cc1 | 88.2%
36 | CC(=O)CS(C)(=O)=O | 103%
37 | COc1cc(CSc2nc3ccc(Cl)cc3c(=O)n2-c2ccccc2)cc(OC)c1OC | 95.1%
38 | N#CCC1CCCC1 | 92%
39 | Cn1c(N)c(N=Cc2ccccc2)c(=O)n(C)c1=O | 112%
40 | COc1ccc(/C(=C/c2cc(OC)c(OC)cc2[N+](=O)[O-])C(=O)O)cc1 | 98.6%

— PubChem BioAssay (NCI)
